Assay results from PubChem BioAssay (NCATS).
Records with an inconclusive call do not appear. Values without a mark were called inactive. Calls of active or inactive are those of the source. The call rests on the fitted dose curve; in most records, active means well fitted inhibition curve with a large enough effect; inconclusive means small, poorly fitted or top-dose-only effect; inactive means flat fitted curve, though single readings scatter.

target: Glutathione peroxidase 1 (Homo sapiens) (UniProt P07203); test: Primary qHTS Assay for Inhibitors of Recombinant Selenoprotein Glutathione Peroxidase 1 (GPX1) (AID 1845191); conditions: recombinant GPX1, GR-coupled NADPH fluorescence, 15 min; series mostly up to 48.8 µM; activity, negative = inhibition: at the top concentration; further: nearly all actives have a fitted effect of over 65% in size
Procedure, shortened: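 Recombinant GPX1 (10 nM final) was preincubated with compound for 30 min at room temperature, then reacted with 1 mM GSH, 0.5 mM CHP, 0.5 mM NADPH and 100 nM glutathione reductase; NADPH fluorescence (340/450 nm) was read at 0 and 15 min.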
On the % scale 0 is the no-effect control and ±100 the full control effect.

Glutathione peroxidase 1 (Homo sapiens), sequence (P07203 whole entry, looked up): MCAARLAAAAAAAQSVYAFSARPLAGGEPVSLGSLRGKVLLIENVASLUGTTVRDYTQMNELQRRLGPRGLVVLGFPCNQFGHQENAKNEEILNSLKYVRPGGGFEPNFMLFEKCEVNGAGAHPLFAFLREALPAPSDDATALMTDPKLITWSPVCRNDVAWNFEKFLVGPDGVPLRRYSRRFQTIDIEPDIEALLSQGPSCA

| SMILES | activity, negative = inhibition | outcome | Potency |
| --- | --- | --- | --- |
| COc1cc(NC(=O)c2cccc(-n3cc(NC(=O)Nc4cccc(C)c4)cn3)c2)cc(OC)c1OC | -11.6% | – | – |
| O=C(Nc1cccc(C(F)(F)F)c1)Nc1ccc(Br)cc1-c1nn[nH]n1 | -10.7% | – | – |
| C=C1C(=O)OC2/C=C(\COC(C)=O)CC/C=C(\C=O)CC(OC(=O)C(C)CC)C12 (centres undefined) | 0.179% [at 27.7 µM] | – | – |
| COc1cc([C@H]2O[C@H](c3cc(OC)c4c(c3)OCO4)[C@H](C)[C@H]2C)cc(OC)c1OC | -17.2% [at 27.7 µM] | – | – |
| CCNC(=O)Nc1ccc(-c2nc3c(c(N4CCOCC4C)n2)CCN(C2COC2)C3)cc1 (centres undefined) | – | inactive | – |
| C[C@H](Oc1cc(-n2cnc3ccc(CN4CCN(C)CC4)cc32)sc1C(N)=O)c1ccccc1C(F)(F)F | -2.98% | – | – |
| C=C1CC[C@@H]2[C@](C)(CO)[C@H](O)CC[C@@]2(C)[C@@H]1/C=C/C1=CCOC1=O | -18.7% [at 27.7 µM] | – | – |
| CCC(C)CC(=O)OC1C(=O)C(CO)=CC(O)C1C(C)C (centres undefined) | -0.376% | – | – |
| COC(CCc1ccc(O)cc1)CC(=O)CCc1ccc(O)cc1 (centres undefined) | -16.3% [at 27.7 µM] | – | – |
| Cc1cccc(CC(=O)N2CCc3c2ccc(-c2cn(C)c4ncnc(N)c24)c3F)n1 | -4.2% | – | – |
| c1cc(-c2cnn3cc(-c4ccc(N5CCNCC5)cc4)cnc23)c2cccnc2c1 | – | inactive | – |
| C[C@H]1CC[C@@]2(OC1)O[C@H]1CC3C4CC[C@H]5C[C@@H](O)CC[C@]5(C)C4=CC(=O)[C@]3(C)[C@H]1[C@@H]2C (some centres undefined) | -16.3% [at 27.7 µM] | – | – |
| CCN(Cc1cc(Nc2nc(C)cn3c(-c4cn[nH]c4)cnc23)sn1)C(C)(C)CO | -17.9% | – | – |
| C/C(=C\CCC(C)C1=CCC2(C)OC3=C(CC12)C(=O)C(O)CC3)CO (centres undefined) | -24.3% [at 27.7 µM] | – | – |
| O=C(NC1CCC1)c1ccc(C#Cc2cccc(F)c2)nc1 | -7.69% | – | – |
| C=C(C(=O)O[C@H]1C/C(C)=C/CC/C(CO)=C/[C@H]2OC(=O)C(=C)[C@H]12)C(O)CO (some centres undefined) | -3.88% [at 27.7 µM] | – | – |
| C=C1C(=O)OC2/C=C(\C)CC/C=C(\C)CC(OC(C)=O)C12 (centres undefined) | -25.4% | – | – |
| C=C(C)[C@@H]1CC[C@]2(C(=O)O)CC[C@]3(C(=O)O)[C@H](CCC4[C@@]5(C)CCC(=O)C(C)(C)C5CC[C@]43C)C12 (some centres undefined) | -4.11% [at 27.7 µM] | – | – |
| C=C(CCC1C(C)(O)CCC2C(C)(C)C(O)CCC12C)C(O)CO (centres undefined) | -18.4% [at 27.7 µM] | – | – |
| O=C(Nc1ccccc1)c1ccc(Nc2nnc(-c3ccc(O)cc3)c3ccccc23)cc1 | – | inactive | – |

| SMILES | activity, negative = inhibition | outcome | Potency |
| --- | --- | --- | --- |
| CCC(C)C(=O)Oc1cc(C)ccc1C1(COC(=O)C(C)C)CO1 (centres undefined) | – | inactive [at 27.7 µM] | – |
| CC(=O)C1=CCC2C3CC=C4CC(O)CC(O)C4(C)C3C(O)CC12C (centres undefined) | 2.01% [at 27.7 µM] | – | – |
| CNC(=O)c1cc(Oc2ccc(NC(=O)c3cccc(C(F)(F)F)c3)cc2)ccn1 | 4.19% | – | – |
| C[C@H](CN(C)C)Oc1nc(Nc2cc3cccc(Cl)c3cn2)cnc1C#N | – | – | inactive |
| O=C(NCCCNc1nc(Nc2cccc(CN3CCOCC3)c2)ncc1C1CC1)C1CCC1 | – | inactive | – |
| CCOc1cc(C(C)(C)C)ccc1C1=N[C@@](C)(c2ccc(Cl)cc2)[C@@](C)(c2ccc(Cl)cc2)N1C(=O)N1CCN(CC(=O)N2CCOCC2)CC1 | – | inactive [at 27.7 µM] | – |
| CC(=O)NCc1cccc(OC[C@@H](O)CNCCc2ccc(NS(=O)(=O)c3ccccc3)cc2)c1 | 0.619% | – | – |
| Cn1c(SCC(=O)N2CCC[C@H]2C(=O)Nc2ccccc2-c2ccccc2)nc2ccccc21 | – | inactive | – |
| CC(C)Oc1ccc(-c2cnc3c(-c4ccnc5ccccc45)cnn3c2)cc1 | -5.36% | – | – |
| CN1CCN(Cc2ccc(NC(=O)Cc3ccc(Oc4cc(NC(=O)C5CC5)ncn4)cc3)cc2C(F)(F)F)CC1 | -19.5% | – | – |
| CCOc1cccc(NC(=O)c2ccc(N3CCCC3)c(C(F)(F)F)c2)c1 | -17% | – | – |
| O=C(NCCO)c1cccc(-c2cc(Nc3ccc(OC(F)(F)F)cc3)ncn2)c1 | -17.4% | – | – |
| Cc1ccc(-c2ncccn2)c(C(=O)N2C[C@H](COc3ccc(F)cn3)CC[C@H]2C)c1 | 4.28% | – | – |
| CC(C)(C)c1ccc(C(=O)Nc2cc(Cl)c(Br)cc2C(=O)O)cc1 | -19.8% | – | – |
| CC(=O)OC1C(OC(=O)c2ccccc2)C2C(C)(C)CCC(OC(C)=O)C2(C)C23CCC(C)(C2)C(=O)CC13 (centres undefined) | -5.42% [at 27.7 µM] | – | – |
| CCOC(=O)CCNc1cc(N2CCc3ccccc3CC2)nc(-c2cccnc2)n1 | -19.7% | – | – |
| CC(C)(C)c1ccc(-c2nc3c(N4CCN(Cc5ccc6nccnc6c5)CC4)cccc3[nH]2)cc1 | -1.15% | – | – |
| CC1CCCC(O)CCC/C=C/c2cc(OS(=O)(=O)O)cc(O)c2C(=O)O1 (centres undefined) | 3.33% [at 27.7 µM] | – | – |
| Fc1ccc(-c2nc(C3CCNCC3)sc2-c2ccnc(NC3CC3)n2)cc1 | 0.496% | – | – |
